Screens: PubChem, National Center for Advancing Translational Sciences (NCATS)
TSG101-PTAP inh: blocks PTAP/TSG101 interaction to inhibit HIV-1 budding. Q99816. Fluorescence polarization, FITC-PTAP peptide / Tsg101 binding. Potency, µM (doses to about 115 µM), inactives show top-dose activity change, negative = inhibition, actives largely listed as inhibitors. 340,000 tested, under 10 active; active = well fitted inhibition curve with a large enough effect in the main read-out, with a control signal flat, not every such curve was filed as active; inconclusive = small, poorly fitted or top-dose-only effect, or effect the other way, or a change in a side signal; inactive = no such curve, though single readings can be large or run the other way; also: % of control where 0% means no effect
Target sequence (Q99816 whole entry, looked up): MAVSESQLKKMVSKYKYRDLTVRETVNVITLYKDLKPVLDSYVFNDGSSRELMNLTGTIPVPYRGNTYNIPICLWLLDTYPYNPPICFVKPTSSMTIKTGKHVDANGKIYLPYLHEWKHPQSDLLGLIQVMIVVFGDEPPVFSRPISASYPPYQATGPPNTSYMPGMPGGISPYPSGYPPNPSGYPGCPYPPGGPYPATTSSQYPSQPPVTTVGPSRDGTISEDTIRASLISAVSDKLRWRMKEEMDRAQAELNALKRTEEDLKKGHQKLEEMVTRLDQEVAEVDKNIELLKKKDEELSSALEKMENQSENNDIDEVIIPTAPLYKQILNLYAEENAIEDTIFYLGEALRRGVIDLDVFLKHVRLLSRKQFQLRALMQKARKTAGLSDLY
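Compounds were pin-transferred onto Tsg101 binding domain (10 uM final) in HEPES pH 7.5 buffer, then FITC-PTAP peptide was added at 50 nM final. After 20 min at RT, polarization reported peptide displacement across a qHTS concentration series.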
KB-3-1 cytotox: KB-3-1 parental cell cytotoxicity. AID 1347075. KB-3-1 viability, CellTiter-Glo ATP luminescence, 72 h. Potency, µM (series often up to 46.1 µM), actives largely listed as cytotoxic. 400,000 compounds, 1.4% hits; also: % is scaled to controls: 0 for no effect and ±100 for the full control effect; nearly all actives have a fitted effect of over 60% in size
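Screening of KB-3-1 cells (DMEM, 10% FBS, phenol-red free) ran from lowest to highest compound concentration; after 72 h at 37 °C viability was read luminescently and curves fitted.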
MCF10A rereplic: induces DNA re-replication in MCF 10a normal breast cells; 350,000 compounds, 2.9% hits; Potency, µM (highest dose often 46.1 µM), without a hit: top-dose activity, positive = re-replication, actives largely listed as activators; MCF 10A DNA re-replication, Hoechst nuclear intensity, 48 h; AID 624296; also: % of control where 0% means no effect; nearly all actives have a fitted effect of over 50% in size
PINK1 modulator: PINK1 expression modulation; PINK1 immunofluorescence, high-content cytometry, 24 h; Potency, µM (top dose mostly 76.6 µM), for inactives: top-dose activation (PINK1 increase), usual class: activators; 410,000 compounds, 0.2% hits; AID 624263; active = well fitted activation curve with a large enough effect; inconclusive = small, poorly fitted or top-dose-only effect; cell line not stated here; also: % of control where 0% means no effect; nearly all actives have a fitted effect of over 65% in size
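Compound titrations (5 concentrations, 24 h) on a stable cell line; DMSO and CCCP controls. Endpoint: fixed-cell PINK1 immunofluorescence with mitochondrial, cell and nuclear markers, scanned by microplate cytometer.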
SW480 rerep: inducers of DNA re-replication in SW480 colon cancer cells | SW480 DNA re-replication, Hoechst DNA content imaging, 48 h | Potency, µM (top dose mostly 46.1 µM), for the others: at the highest dose re-replication activation, most hits filed as activators | 340,000 compounds, 1.8% hits; also: % of control where 0% means no effect; nearly all actives have a fitted effect of over 55% in size
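Quantitative HTS format with DMSO vehicle controls; 48 hr drug incubation at 37 C, then 40 min Hoechst staining and scanning imager measurement at 405 nm excitation.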
KB-V1 cytotox: KB-V1 MDR subline cytotoxicity; KB-V1 MDR cells viability, CellTiter-Glo, 72 h; Potency, µM (highest dose often 46.1 µM), usual class: cytotoxic; AID 1347076; 400,000 compounds, 3.4% hits; also: % is scaled to controls: 0 for no effect and ±100 for the full control effect; nearly all actives have a fitted effect of over 60% in size
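Readout: CellTiter-Glo luminescence, 10 min after addition. Cells: KB-V1 MDR subline, 72 h at 37 degrees C with compound. Analysis: corrected, normalized data fitted to concentration-effect curves.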
Active calls of the source: *; i = inactive; ? = inconclusive; · = no result given; [ ] = remark or other dose. A selection: hits, their analogues and other compounds. The true share with any hit is near 6.8%. Unless noted, calls follow the shape of the dose curve; as a rule, active = well fitted curve in the direction sought with a large enough effect; inconclusive = small, poorly fitted or top-dose-only effect, or another doubt; inactive = no such curve, though single readings can be large; an effect the other way counts as inactive or inconclusive. Potency is read from the fitted curve at half-maximal effect.

SMILES	TSG101-PTAP inh	KB-3-1 cytotox	MCF10A rereplic	PINK1 modulator	SW480 rerep	KB-V1 cytotox
CC(=O)Oc1ccc(N(C(C)=O)S(=O)(=O)c2ccccc2)c2ccccc12	·	i	·	-0.1%	·	i
Cc1ccc(CNC(=O)c2cccc(-n3cnc4cccnc43)c2)cc1	·	i	·	0.2%	·	i
Cc1nc(-c2ccc(S(=O)(=O)Nc3ccc(C)c(N(C)C)c3)cc2)co1	·	18.4µM*	·	-3.6%	·	?
Cc1csc(NC(=O)C2CCN(S(=O)(=O)c3cccs3)CC2)n1	-1.9%	i	3.3%	-0.4%	-10.3%	i
COc1ccc(Nc2nc(C)nc3sc4c(c23)CCC4)cc1O	-3.6%	?	?	15.9%	?	5.8µM*
Cn1c2ccccc2c2cc(/C=N/NC(=O)c3ccccc3F)ccc21	0.2%	i	?	-0.4%	?	i
COc1cc(OC)cc(C(=O)NCC2Cc3cccc(-c4nc(C)cnc4C)c3O2)c1 (stereo not given)	·	·	·	-0.1%	·	·
COc1cccc(CNc2nc3cc(-c4cccc(C(F)(F)F)c4)sc3c(=O)n2C)c1OC	·	i	·	-0.3%	·	i
Cc1c(NC(=O)c2nn3c(c2Br)NC(c2ccccc2)CC3C(F)(F)F)c(=O)n(-c2ccccc2)n1C (stereo not given)	-1.4%	i	-68.5%	1.7%	-166.4%	16.4µM*
COc1cc(/C=C/C(=O)N2CCC=CC2=O)cc(OC)c1OC	0.1%	?	8.2µM*	-0.9%	?	?
CC1CCN(CC(=O)Nc2ccccc2Sc2ccccc2)CC1	0.7%	i	14.6µM*	10.5%	?	i
Cc1ccc(S(=O)(=O)N2CCN(C(=O)c3ccccc3OCc3c(C)noc3C)CC2)cc1C	-5.3%	i	-0.6%	6.2%	25.8%	i
CCCCCCCn1c(NC(=O)CC)nc2ccccc21	-2.1%	?	6.51µM*	9.7%	-15.5%	9.2µM*
C(=C\c1ccccc1)/CN1CCN(C(CCc2ccccc2)c2nnnn2-c2ccc3c(c2)OCCO3)CC1 (stereo not given)	·	i	·	1.2%	·	i
CCC1CN(C(=O)N2CCC(C(=O)O)CC2)c2cc(C)ccc2O1 (stereo not given)	·	i	·	1.6%	·	i
CC(C)(C)OC(=O)C(Cc1ccc(OC(C)(C)C)cc1)NC(=O)CNC(=O)OCc1ccccc1 (stereo not given)	0.0%	?	?	?	-30.3%	2.91µM*
COc1ccc(NC(=O)N2CC3(CCN(C(=O)c4csnn4)CC3)C2)cc1	·	·	·	0.7%	·	·
COc1ccccc1-n1cc([C@@H]2C[C@H]3CN(c4ccccc4)C(=O)[C@]34CCCN24)cn1	11.7%	i	2.59µM*	-3.8%	8.2µM*	7.31µM*
CCOC(=O)C(=Cc1ccc(OCc2ccc([N+](=O)[O-])cc2)c(OC)c1)C(=O)OCC	-1.7%	?	5.8µM*	-2.8%	4.61µM*	20.6µM*
CC(=O)Nc1cccc(-c2ccnc3c2CC(C(=O)NCc2cccs2)O3)c1 (stereo not given)	·	5.8µM*	·	10.1%	·	i
CCC(c1nnnn1-c1ccc2c(c1)OCCO2)N1CCN(c2ccc(C)cc2)CC1 (stereo not given)	·	18.4µM*	·	0.3%	·	i
COc1cccc(NC(=O)CSc2nc(=O)n(Cc3cccnc3)c3c2CCC3)c1	·	i	·	0.3%	·	i
CCSc1ncc(Cl)c(C(=O)Nc2ccc(S(=O)(=O)N3CCC(C)CC3)cc2)n1	·	?	·	0.2%	·	i
Cc1oc(/N=C/c2cccc([N+](=O)[O-])c2)c(C#N)c1C	-0.1%	i	4.2%	2.3%	-7.0%	i
COc1ccc(CCNC(=O)CCCn2nc(C)c3sc4ccccc4c3c2=O)c(OC)c1	·	i	·	0.4%	·	i
SMILES	TSG101-PTAP inh	KB-3-1 cytotox	MCF10A rereplic	PINK1 modulator	SW480 rerep	KB-V1 cytotox
O=C(CSc1ccc(Cl)cc1)N1CCC(c2nc3ccccc3s2)CC1	-0.2%	?	?	1.1%	-4.0%	10.3µM*
COc1ccc(N(C)S(=O)(=O)c2cccc3cccnc23)c(OC)c1	-4.7%	?	8.2µM*	6.1%[38.3 µM]	20.6µM*	?
CCN(c1ccccc1)c1nc(N)nc(C#N)n1	·	i	·	0.2%	·	i
Cc1nn(Cc2ccc(F)cc2)c(C)c1NC(=O)C1c2ccccc2Oc2ccccc21	-1.1%	i	18.4µM*	6.3%	0.9%	i
CN1CCc2c(sc3nc(SCC(=O)N4CCOCC4)n(-c4ccc(Cl)cc4)c(=O)c23)C1	-2.4%	i	4.8%	2.9%	8.2µM*	i
O=C(Nc1nc(-c2cccs2)cs1)c1ccc(S(=O)(=O)N2CCCC2)cc1	-4.2%	16.4µM*	12.5%	5.5%[38.3 µM]	?	?
COC(=O)C1=C(O)/C(=C\c2ccc(OCC(=O)Nc3ccc(OC)cc3)cc2)N=C1C	-0.2%	i	?	1.8%	14.6µM*	?
Oc1c(Br)cc(Br)cc1CNc1cnc2ccccc2c1	-7.4%	i	23.1µM*	?	2.0%	i
COCc1ccc(O)c2ncccc12	-5.8%	14.6µM*	7.31µM*	1.0%	25.8%	11.6µM*
CC(=O)Nc1ccc(NC(=O)CSc2nc3c([nH]c4ccccc43)c(=O)n2-c2ccccc2F)cc1	-1.6%	?	2.4%	-0.8%	-10.2%	i
C/C(CC(=O)Nc1ccc(OCc2ccccc2)cc1)=N\NC(=O)C(=O)Nc1cccc(C)c1	-2.1%	?	14.6µM*	1.8%	-59.5%	?
CCN1C(=O)c2ccccc2S(=O)c2ccc(C(=O)N3CCN(c4ccc(F)cc4)CC3)cc21 (stereo not given)	·	?	·	4.2%	·	i
Cc1ccc(C(=O)Nc2cc3c(cc2Cl)OCCCO3)cc1	-1.1%	i	-4.4%	1.6%	-3.6%	i
CCn1cc(S(=O)(=O)c2cc(C)cc(C)c2)c(=O)c2cc(F)c(N3CCN(c4ccccc4)CC3)cc21	·	·	·	24.0%	·	·
CC1(C)CC(=O)C2=C(C1)NC(=O)CC2c1cc(F)ccc1F (stereo not given)	-0.5%	i	-0.6%	-0.5%	-6.1%	i
